Records with an inconclusive call do not appear. Where a call stands in place of a potency, no number is given. Calls of active or inactive are those of the source. Unless noted, calls come from the whole dose curve; as a rule, active = well fitted curve in the direction sought with a large enough effect in the repeat runs; inconclusive = weak or mixed curves; inactive = no such curve, though single readings can be large; an effect the other way counts as inactive or inconclusive.
How the values were obtained:
[1] = target: Acetylcholinesterase (Homo sapiens) (UniProt P22303); test: Acetylcholinesterase (AChE) small molecule antagonists: enzyme-based qHTS assay (AID 1347397; calls by dose curve; note: nearly all actives have a fitted effect of over 55% in size); settings: Potency: AChE enzyme activity inhibition; outcome: AChE enzyme activity inhibition
In short: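 Compound or DMSO vehicle was pin-transferred onto recombinant human AChE (50 mU/mL as dispensed) and left 30 min at room temperature. Acetylthiocholine with DTNB then started the reaction, read colorimetrically 10 min later.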

[2] = target: Acetylcholinesterase (Homo sapiens) (UniProt P22303); test: Acetylcholinesterase (AChE) small molecule antagonists: fluorescence cell-based qHTS assay (AID 1347398; calls by dose curve; note: nearly all actives have a fitted effect of over 50% in size); settings: Potency: AChE activity; outcome: AChE activity
In short: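 Using neuroblastoma SH-SY5Y cells as the enzyme source, test chemicals are preincubated 30 min at 37 C; AChE-driven acetylthiocholine cleavage is then quantified by thiocholine-dependent Thiolite Green fluorescence after 40 min at room temperature.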

[3] = target: Acetylcholinesterase (Homo sapiens) (UniProt P22303); test: Acetylcholinesterase (AChE) small molecule antagonists: enzyme-based qHTS assay with human liver microsomes (AID 1347399; calls by dose curve; note: nearly all actives have a fitted effect of over 60% in size); settings: Potency: qHTS inhibition; outcome: qHTS inhibition
In short: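 Recombinant human AChE (50 mU/mL in the enzyme mix) and human liver microsomes (0.25 mg/mL final) were preincubated with compound and NADPH (0.25 mg/mL final) for 30 min at 37 C. Acetylthiocholine/DTNB was then added; thiocholine was read colorimetrically after 10 min at room temperature.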

[4] = qHTS assay for small molecules that induce genotoxicity in human embryonic kidney cells expressing luciferase-tagged ATAD5 (AID 651632); note: nearly all actives have a fitted effect of over 15% in size
In short: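 Test compounds were delivered by pin tool onto HEK293T reporter cells (2,000/well) expressing ATAD5 fused to luciferase. After 16 hr at 37C, 5% CO2, Amplite was added for 30 min at room temperature and luminescence was measured.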

[5] = qHTS assay for small molecule disruptors of the mitochondrial membrane potential (AID 720635); note: potency is the fitted concentration of half-maximal effect
In short: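 HepG2 cells (2,000/well) attached overnight at 37C, then took compound for 1 hr at 37C, 5% CO2. Mito-MPS dye was added for 30 min; fluorescence was read at 490/535 nm (monomers) and 540/590 nm (aggregates).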

[6] = qHTS assay to test for compound auto fluorescence at 590 nm (red) in HepG2 cells (AID 720674)
In short: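 Rose Bengal sodium served as the red fluorophore standard. HepG2 monolayers (overnight attachment, MEM with 10% FBS) were exposed to test compounds for 1 hr at 37 C and read at Ex 540/Em 590 nm.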

[7] = qHTS assay to test for compound auto fluorescence at 535 nm (green) in HepG2 cells (AID 720675)
[8] = qHTS assay to test for compound auto fluorescence at 460 nm (blue) in HEK293 cells (AID 720678)
In short: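 HEK293, 2,000 cells/well, 10% dialyzed FBS; attach 4-5 hr 37C; pin compound or DMSO; o/n 37C/5% CO2; fluorescence 405/460 nm; triamterene-equivalent units.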

[9] = qHTS assay to test for compound auto fluorescence at 590 nm (red) in HEK293 cells (AID 720679)
In short: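 Intensity at 540nm excitation and 590nm emission is reported as Rose Bengal sodium-equivalent autofluorescence. Measurements followed overnight exposure (37C, 5% CO2) of HEK293 cells, 2,000 per well, to 23 nL compound.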

[10] = qHTS assay to test for compound auto fluorescence at 535 nm (green) in HEK293 cells (AID 720680)
[11] = qHTS assay to test for compound auto fluorescence at 460 nm (blue) in HEK293 cell free culture (AID 720681)
In short: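 Test compounds were pinned into cell-free culture medium (DMEM with 10% FBS) and fluorescence was read directly at Ex/Em 405/460 nm. Signals were expressed as fluorescence equivalents of triamterene, with DMSO vehicle as control.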

[12] = qHTS assay to test for compound auto fluorescence at 535 nm (green) in HEK293 cell free culture (AID 720682)
In short: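 Cell-free medium (DMEM, 10% FBS) receives compound or DMSO by pintool. Plate read directly at Ex 485/Em 535 nm. Signal converted to fluorescein equivalency.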

[13] = qHTS assay to test for compound auto fluorescence at 590 nm (red) in HEK293 cell free culture (AID 720683)
In short: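 Tox21 10K library compounds were pinned into cell-free DMEM with 10% FBS and fluorescence was read at excitation 540 nm. Activity is expressed as Rose Bengal sodium equivalency.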

[14] = qHTS assay to test for compound auto fluorescence at 590 nm (red) in HepG2 cell free culture (AID 720684)
In short: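 Ex 540 / Em 590 nm read of compound in cell-free MEM (10% FBS). Rose Bengal sodium reference.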

[15] = qHTS assay to test for compound auto fluorescence at 460 nm (blue) in HepG2 cell free culture (AID 720685)
In short: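 Cell-free plates of MEM plus 10% FBS received 23 nL compound or DMSO vehicle; blue-channel (405/460 nm) intensity scored against triamterene as reference fluorophore.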

[16] = qHTS assay to test for compound auto fluorescence at 535 nm (green) in HepG2 cell free culture (AID 720686)
[17] = qHTS assay to test for compound auto fluorescence at 460 nm (blue) in HepG2 cells (AID 720687)
In short: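 Cells (2,000/well in MEM with 10% FBS) attached overnight at 37 C, then were exposed to compound or DMSO for 1 hr at 37 C, 5% CO2. Fluorescence read at Ex/Em 405/460 nm, expressed as triamterene-equivalent signal.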

[18] = target: Glucocorticoid receptor (Homo sapiens) (UniProt P04150); test: qHTS assay to identify small molecule agonists of the glucocorticoid receptor (GR) signaling pathway (AID 720691; active = well fitted activation curve with a large enough effect in the signal ratio in the repeat runs, not every such curve was filed as active; the % refers to the signal ratio)
In short: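 A HeLa cervical cancer line expressing GR and a glucocorticoid response element-driven beta-lactamase gene is treated with compounds for 18 h; LiveBLAzer B/G FRET substrate is then applied and fluorescence read.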

[19] = qHTS assay to identify small molecule antagonists of the glucocorticoid receptor (GR) signaling pathway - cell viability counter screen (AID 720693); note: nearly all actives have a fitted effect of over 55% in size
[20] = qHTS assay for identifying genotoxic compounds that show differential cytotoxicity against isogenic chicken DT40 cell lines with known DNA damage response pathways - wild type cell line (AID 743012); note: potency is the fitted concentration of half-maximal effect; nearly all actives have a fitted effect of over 60% in size
In short: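 300 wt DT40 cells/well; cpd (DMSO) pintool-transferred after ~0.5 h at 37 C/5% CO2; 40 h incubation; CellTiter-Glo added, 30 min RT; luminescence read.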

[21] = qHTS assay for identifying genotoxic compounds that show differential cytotoxicity against isogenic chicken DT40 cell lines with known DNA damage response pathways - Rad54/Ku70 mutant cell line (AID 743015); note: potency is the fitted concentration of half-maximal effect; nearly all actives have a fitted effect of over 60% in size
[22] = target: Androgen receptor (Homo sapiens) (UniProt P10275); test: qHTS assay to identify small molecule agonists of the androgen receptor (AR) signaling pathway using the MDA cell line (AID 743040; note: nearly all actives have a fitted effect of over 20% in size)
In short: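 Cell-based luciferase reporter: MDA-kb2, MMTV promoter (AR + GR response elements). 16 h compound exposure at 37C; ONE-Glo, 30 min RT, luminescence.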

[23] = qHTS assay to identify small molecule antagonists of the thyroid receptor (TR) signaling pathway - cell viability counter screen (AID 743064); note: potency is the fitted concentration of half-maximal effect; nearly all actives have a fitted effect of over 50% in size
In short: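 GH3.TRE-Luc cells, 4 h pre-plating; cpd + T3 1 nM final; 37 °C 23.5 h; CellTiter-Fluor 30 min; fluorescence read.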

[24] = qHTS assay to identify small molecule antagonists of the thyroid receptor (TR) signaling pathway (AID 743065); note: potency is the fitted concentration of half-maximal effect; nearly all actives have a fitted effect of over 55% in size
In short: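 GH3.TRE-Luc rat pituitary cells carrying two TR response elements driving luciferase were plated for 4 h, given compound plus 1 nM T3 (final), and incubated 23.5 h at 37 C. ONE-Glo luminescence measured reporter inhibition; CellTiter-Fluor fluorescence tracked cytotoxicity.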

[25] = target: Estrogen receptor (Homo sapiens) (UniProt P03372); test: qHTS assay to identify small molecule agonists of the estrogen receptor alpha (ER-alpha) signaling pathway (AID 743075; calls by dose curve;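 note: HEK293 GripTite cells with ER-alpha and UAS-driven beta-lactamase reporter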)
[26] = qHTS assay to identify small molecule antagonists of the estrogen receptor alpha (ER-alpha) signaling pathway using the BG1 cell line - cell viability counter screen (AID 743081);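 note: compound given together with 17beta-estradiol as the ER stimulus; series mostly up to about 70 µM; nearly all actives have a fitted effect of over 45% in size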
Aromatase (Homo sapiens) = Aromatase (Homo sapiens) (UniProt P11511); test: qHTS assay to identify aromatase inhibitors (AID 743083); note: potency is the fitted concentration of half-maximal effect; nearly all actives have a fitted effect of over 55% in size
[27] = qHTS assay to identify aromatase inhibitors - cell viability counter screen (AID 743084)

Acetylcholinesterase (Homo sapiens), sequence (P22303 whole entry, looked up): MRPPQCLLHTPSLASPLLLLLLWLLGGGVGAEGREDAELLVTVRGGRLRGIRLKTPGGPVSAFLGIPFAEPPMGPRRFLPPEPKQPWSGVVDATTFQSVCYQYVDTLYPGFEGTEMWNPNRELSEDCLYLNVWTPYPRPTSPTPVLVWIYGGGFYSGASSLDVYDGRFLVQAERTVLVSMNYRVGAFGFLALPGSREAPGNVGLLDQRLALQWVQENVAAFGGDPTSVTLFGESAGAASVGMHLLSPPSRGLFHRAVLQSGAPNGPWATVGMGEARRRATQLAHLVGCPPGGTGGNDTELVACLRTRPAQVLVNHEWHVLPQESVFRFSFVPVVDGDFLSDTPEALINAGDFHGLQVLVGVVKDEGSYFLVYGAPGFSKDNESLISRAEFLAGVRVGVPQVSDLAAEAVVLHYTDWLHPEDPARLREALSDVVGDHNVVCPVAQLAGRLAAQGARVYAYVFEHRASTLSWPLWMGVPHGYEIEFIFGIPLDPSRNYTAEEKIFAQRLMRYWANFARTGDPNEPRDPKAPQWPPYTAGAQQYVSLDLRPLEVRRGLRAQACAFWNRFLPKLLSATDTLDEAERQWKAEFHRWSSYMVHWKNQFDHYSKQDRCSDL
Androgen receptor (Homo sapiens), sequence (P10275 whole entry, looked up): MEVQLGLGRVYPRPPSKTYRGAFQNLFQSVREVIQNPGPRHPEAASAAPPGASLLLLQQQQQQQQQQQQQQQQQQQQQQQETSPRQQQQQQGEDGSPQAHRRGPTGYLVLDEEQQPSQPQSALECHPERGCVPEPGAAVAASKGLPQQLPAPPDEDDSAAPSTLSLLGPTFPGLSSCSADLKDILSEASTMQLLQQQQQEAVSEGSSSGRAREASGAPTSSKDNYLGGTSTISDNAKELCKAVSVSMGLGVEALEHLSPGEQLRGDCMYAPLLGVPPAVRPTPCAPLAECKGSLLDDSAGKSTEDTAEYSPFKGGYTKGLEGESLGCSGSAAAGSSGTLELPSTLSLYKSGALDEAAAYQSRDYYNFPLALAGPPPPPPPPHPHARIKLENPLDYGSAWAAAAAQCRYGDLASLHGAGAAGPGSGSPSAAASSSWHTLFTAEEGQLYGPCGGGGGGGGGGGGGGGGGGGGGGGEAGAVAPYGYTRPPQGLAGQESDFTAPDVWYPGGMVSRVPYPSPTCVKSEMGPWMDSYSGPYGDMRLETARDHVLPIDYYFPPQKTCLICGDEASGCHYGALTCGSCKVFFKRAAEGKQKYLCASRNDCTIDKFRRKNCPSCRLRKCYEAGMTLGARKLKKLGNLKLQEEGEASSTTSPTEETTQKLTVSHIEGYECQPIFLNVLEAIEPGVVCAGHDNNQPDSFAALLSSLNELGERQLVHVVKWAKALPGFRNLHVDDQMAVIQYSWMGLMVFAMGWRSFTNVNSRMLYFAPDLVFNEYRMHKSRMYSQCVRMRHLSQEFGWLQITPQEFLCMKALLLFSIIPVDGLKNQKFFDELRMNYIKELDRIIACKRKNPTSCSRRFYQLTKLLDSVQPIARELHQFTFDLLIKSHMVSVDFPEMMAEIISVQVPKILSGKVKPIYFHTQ
Aromatase (Homo sapiens), sequence (P11511 whole entry, looked up): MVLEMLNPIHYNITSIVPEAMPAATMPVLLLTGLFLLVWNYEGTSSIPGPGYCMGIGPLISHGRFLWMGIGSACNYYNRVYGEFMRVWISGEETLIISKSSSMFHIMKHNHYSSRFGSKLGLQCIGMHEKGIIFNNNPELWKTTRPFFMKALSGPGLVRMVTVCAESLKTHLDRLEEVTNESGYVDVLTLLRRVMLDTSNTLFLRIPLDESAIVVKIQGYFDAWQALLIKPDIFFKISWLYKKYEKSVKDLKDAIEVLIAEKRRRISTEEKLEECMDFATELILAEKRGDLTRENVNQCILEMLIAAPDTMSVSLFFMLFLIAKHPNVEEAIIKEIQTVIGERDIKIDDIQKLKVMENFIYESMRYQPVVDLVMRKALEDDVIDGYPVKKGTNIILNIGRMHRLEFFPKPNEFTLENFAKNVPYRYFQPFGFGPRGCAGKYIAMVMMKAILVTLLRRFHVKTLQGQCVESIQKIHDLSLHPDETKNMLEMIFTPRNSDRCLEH
Glucocorticoid receptor (Homo sapiens), sequence (P04150 whole entry, looked up): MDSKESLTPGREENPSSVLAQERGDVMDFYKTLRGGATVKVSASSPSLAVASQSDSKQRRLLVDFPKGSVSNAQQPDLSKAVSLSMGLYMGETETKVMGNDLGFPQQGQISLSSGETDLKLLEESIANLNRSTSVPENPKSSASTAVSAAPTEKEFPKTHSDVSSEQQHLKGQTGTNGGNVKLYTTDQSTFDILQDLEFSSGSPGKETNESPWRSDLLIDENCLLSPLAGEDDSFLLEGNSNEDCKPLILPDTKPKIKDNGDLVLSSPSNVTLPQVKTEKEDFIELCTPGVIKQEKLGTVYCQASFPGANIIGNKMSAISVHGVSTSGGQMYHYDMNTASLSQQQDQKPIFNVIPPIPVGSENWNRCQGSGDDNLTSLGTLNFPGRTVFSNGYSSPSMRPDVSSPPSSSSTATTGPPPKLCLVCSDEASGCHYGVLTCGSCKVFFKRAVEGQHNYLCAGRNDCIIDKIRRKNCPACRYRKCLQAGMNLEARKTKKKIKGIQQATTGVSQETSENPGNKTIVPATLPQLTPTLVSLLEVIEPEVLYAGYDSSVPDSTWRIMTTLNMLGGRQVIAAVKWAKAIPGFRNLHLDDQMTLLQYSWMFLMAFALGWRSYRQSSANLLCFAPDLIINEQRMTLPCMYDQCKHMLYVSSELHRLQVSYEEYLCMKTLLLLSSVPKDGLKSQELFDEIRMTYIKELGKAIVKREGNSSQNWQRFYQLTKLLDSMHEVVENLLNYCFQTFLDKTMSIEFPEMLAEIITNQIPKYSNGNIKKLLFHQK
Estrogen receptor (Homo sapiens), sequence (P03372 whole entry, looked up): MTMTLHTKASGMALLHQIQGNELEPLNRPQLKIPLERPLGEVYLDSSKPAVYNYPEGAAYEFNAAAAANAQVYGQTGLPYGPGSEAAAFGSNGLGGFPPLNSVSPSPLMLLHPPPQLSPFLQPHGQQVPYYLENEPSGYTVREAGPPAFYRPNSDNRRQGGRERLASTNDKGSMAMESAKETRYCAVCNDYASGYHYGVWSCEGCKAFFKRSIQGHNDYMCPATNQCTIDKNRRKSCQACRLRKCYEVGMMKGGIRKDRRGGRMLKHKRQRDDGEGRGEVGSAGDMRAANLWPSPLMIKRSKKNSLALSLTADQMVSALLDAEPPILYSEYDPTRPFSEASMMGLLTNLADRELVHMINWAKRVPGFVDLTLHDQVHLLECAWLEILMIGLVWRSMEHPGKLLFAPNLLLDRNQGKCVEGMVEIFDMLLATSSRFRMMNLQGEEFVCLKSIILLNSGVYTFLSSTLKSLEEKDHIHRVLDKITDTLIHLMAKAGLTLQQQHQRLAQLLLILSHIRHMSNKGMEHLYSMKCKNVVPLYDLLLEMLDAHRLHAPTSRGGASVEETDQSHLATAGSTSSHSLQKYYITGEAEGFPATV

Q: Which Potency [1] does the source give for `Cc1ccnc(NS(=O)(=O)c2ccc(N)cc2)n1` here?
A: The Potency was “inactive”.

Q: And the Potency [2]?
A: The Potency was “inactive”.

Q: And the Potency [3]?
A: The Potency was “inactive”.

Q: With `ON=C1CCCCC1` as the molecule, how does the Potency [1] read?
A: The Potency was “inactive”.

Q: What about the Potency [2] of the same molecule?
A: The Potency was “inactive”.

Q: What about the Potency [3] of the same molecule?
A: The Potency was “inactive”.

Q: For `CC(C)OCC1CO1` (centres undefined), which Potency [1] is on record?
A: Its Potency is “inactive”.

Q: What about the Potency [2] of the same molecule?
A: Its Potency is “inactive”.

Q: And the Potency [3]?
A: The Potency was “inactive”.

Q: What does the source list for `O=c1c2ccccc2[se]n1-c1ccccc1`?
A: Potency [4]: inactive; Potency [5]: 22.1 µM (active); outcome [6]: inactive; Potency [7]: inactive; Potency [8]: inactive; outcome [9]: inactive; Potency [10]: inactive; Potency [11]: inactive; Potency [12]: inactive; outcome [13]: inactive; outcome [14]: inactive; Potency [15]: inactive; Potency [16]: inactive; Potency [17]: inactive; Potency [18]: inactive; Potency [19]: inactive; Potency [20]: 5.31 µM (active); Potency [21]: 6.68 µM (active); Potency [22]: inactive; Potency [23]: 23.7 µM (active); Potency [24]: 23.7 µM (active); Potency [25]: inactive; Potency [26]: inactive; Potency (Aromatase (Homo sapiens)): 29.8 µM (active); Potency [27]: 26.6 µM (active)
